TEAD-YAP inh: TEAD-YAP interaction inhibition; 640,000 tested, 1.4% active; HEK-TIYL cells, TEAD-Gal4/YAP UAS-luciferase luminescence; inhibition, % at 9.12 µM; in the data active = inhibition above about 32%
MITF inh: inhibitors of human MITF | O75030 | AlphaScreen MITF homodimerization, bead proximity signal | inhibition, % at 2.6 µM | 650,000 tested, 0.91% active | AID 1259374; in the data active = inhibition above about 50%
Target sequence (O75030 whole entry, looked up): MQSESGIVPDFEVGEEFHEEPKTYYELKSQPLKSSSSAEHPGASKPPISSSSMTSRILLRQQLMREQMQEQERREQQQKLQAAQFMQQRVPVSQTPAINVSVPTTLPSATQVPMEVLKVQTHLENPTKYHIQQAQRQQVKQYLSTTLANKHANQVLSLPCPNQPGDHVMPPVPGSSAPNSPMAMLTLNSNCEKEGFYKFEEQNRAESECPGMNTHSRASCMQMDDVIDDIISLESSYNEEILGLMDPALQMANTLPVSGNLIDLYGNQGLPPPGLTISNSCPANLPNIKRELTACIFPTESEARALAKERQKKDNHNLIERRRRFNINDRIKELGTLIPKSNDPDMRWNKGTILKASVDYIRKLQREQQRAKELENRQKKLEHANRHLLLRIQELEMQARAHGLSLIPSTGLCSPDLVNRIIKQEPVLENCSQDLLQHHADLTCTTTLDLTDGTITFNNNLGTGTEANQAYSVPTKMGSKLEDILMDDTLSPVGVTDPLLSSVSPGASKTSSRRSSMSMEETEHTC
GPR151 activ: activates the human receptor GPR151; 650,000 tested, 1% active; activation, % at 11.2 µM; AID 1508602; PathHunter beta-arrestin GPR151 cells, luminescence; in the data active = activation above about 4.9%
FBW7 act: human FBW7 E3 ligase activation, primary screen. AID 1259310. AlphaScreen FBW7–phospho-cyclin E peptide binding, activator screen. 650,000 tested, 0.13% active. normalized activity (activation), % at 26.1 µM. Q969H0; in the data active = normalized activity above about 1.9%;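 note: purified mutant Fbw7 with reduced substrate affinity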
GPR151 confirm: confirmation of human GPR151 activators; shares compounds with GPR151 activ; GPR151 PathHunter beta-arrestin cells, luminescence, 90 min; % of EA-reagent control over plate median; activation, % at 11.2 µM; 6,700 tested, under 10 active; AID 1508609;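 active = mean percent activation across replicates above the confirmation screen cutoff of 4.91%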
GPR119 ag: activates human GPR119 in a GPR151 counter-screen. shares compounds with GPR151 activ. GPR119 PathHunter beta-arrestin cells, luminescence, 90 min; 0 = compound-well median, 100 = enzyme-acceptor control. activation, % at 11.2 µM. 6,700 tested, 0.3% active. AID 1508611;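 active = mean percent activation in the counterscreen above 29.09%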;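 note: counterscreen on off-target GPR119 to flag nonselective hits from the GPR151 activator screen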
Numbers stand for hits; . = inactive; / = not tested or not shown; ! = not active in a repeat. Sampled rows, rich in hits. Any-hit rate of the full collection: about 3.4%.

SMILES	TEAD-YAP inh	MITF inh	GPR151 activ	FBW7 act	GPR151 confirm	GPR119 ag
CCc1cc2[nH]c(C(=O)OC)cc2s1	.	.	5.0	.	.	.
COC(=O)c1cc(C(=O)Nc2ccncc2)cc([N+](=O)[O-])c1	.	.	.	.	/	/
Nc1ncc(N=Nc2cc(C(=O)O)ccc2Cl)s1	.	.	.	.	/	/
COc1ccc(-c2nc(SCC(=O)Nc3ccc4c(c3)OCO4)n[nH]2)cc1	.	.	6.5	.	.	.
Cc1cc(=O)[nH]c(N/N=C/C=C2\N(C)c3ccccc3C2(C)C)n1	.	.	5.0	.	.	.
Cc1ccc(OCCNC(=O)C(=O)Nc2ccccc2F)cc1C	.	.	5.2	.	.	.
CCn1c(SC)nnc1C1CCCN1C(=O)N1CCOCC1 (stereo not given)	.	.	.	.	/	/
CC1=NOC(=O)/C1=C\c1ccc(-c2ccc(C(=O)OC(C)C)cc2)o1	.	.	.	.	/	/
CN1CCCN(Cc2ccccc2F)CC1	.	.	.	.	/	/
O=C(NCCC1=CCCCC1)c1cc(Sc2ccc(Cl)cc2)nc2ccccc12	.	.	.	.	/	/
O=C1CCCN1CCCNc1nc(NCc2cccnc2)nc2c1ncn2CCN1CCCC1=O	.	.	6.7	.	.	.
O=C(CSc1nccc(=O)[nH]1)Nc1nccs1	.	.	6.5	.	.	.
CCN1C(=O)/C(=C/c2ccc(C(=O)OC)cc2)NC1=S	.	.	.	.	/	/
Cc1ccc2[nH]c3c(c2c1)CCCC3NCc1ccc(F)cc1 (stereo not given)	48.9	.	14.0	.	.	.
COC(=O)c1ccc(NC(=O)CSc2nnc(C)c(=O)[nH]2)cc1	.	.	.	.	/	/
CN(C)c1c(C(=O)N2CC(=O)Nc3ccccc32)cc([N+](=O)[O-])cc1[N+](=O)[O-]	.	.	.	.	/	/
Fc1ccccc1CSc1nnc(-c2cnccn2)n1Cc1ccco1	.	.	9.9	.	.	.
O=C1CCCc2nc(N3CCN(Cc4ccccc4)CC3)ncc21	.	.	6.9	.	.	.
O=C(NCc1ccccc1)c1cc(Oc2ccccc2)nc2ccccc12	.	.	.	.	/	/
CCOC(=O)N1CCN(C(=O)Cn2cc(NC(=O)Cc3ccccc3OC)cn2)CC1	.	.	9.1	.	.	.
COC(=O)c1ccc(/C=C/C(=O)c2ccc3c(c2)OCCO3)cc1	.	.	.	.	/	/
CCc1nnc2n1N(C(C)=O)C(c1ccc(C)cc1)=C(C(C)=O)S2	.	.	.	.	/	/
O=C(N/N=C/c1ccc(O)cc1)c1cccs1	.	.	.	.	/	/
O=C(Nc1c(F)cccc1F)N1CCn2cccc2C1c1ccccc1 (stereo not given)	.	.	11	.	.	.
Cc1cc(OCC(=O)NCc2ccccn2)ccc1Br	.	.	.	.	/	/
SMILES	TEAD-YAP inh	MITF inh	GPR151 activ	FBW7 act	GPR151 confirm	GPR119 ag
CCCn1c(SCC(=O)NCc2ccco2)nnc1-c1ccccn1	.	.	.	.	/	/
O=C(O)c1cccc(-n2cccc2/C=C2/NC(=O)N(c3cccc(Cl)c3)C2=O)c1	.	.	.	.	/	/
N#C/C(=C\c1ccc(OCC(=O)O)cc1)C(N)=S	.	.	6.4	.	.	.
CC(C)n1c(N2CCN(Cc3ccc4c(c3)OCO4)CC2)nc2c(Nc3ccc(N4CCOCC4)cc3)ncnc21	.	.	.	.	/	/
CCOc1ccc(-c2cc(=O)c3ccccc3o2)cc1	.	.	.	.	/	/
c1cncc(CNc2nc(Nc3ccc(N4CCOCC4)cc3)c3ncn(-c4ccsc4)c3n2)c1	.	.	.	.	/	/
CC(C)(C)OC(=O)N1CCCC(c2nc(-c3ccncc3)no2)C1 (stereo not given)	.	.	5.5	.	.	.
CCCC(=O)N(c1ccc2oc(C)c(C(=O)OC)c2c1)S(=O)(=O)c1ccc2ccccc2c1	.	.	5.2	.	.	.
O=S(=O)(O)c1ccc(N/N=C/C2=C(N3CCOCC3)C(=C\c3ccccc3)/CC2)cc1	.	.	.	.	/	/
CC(C)(C)c1csc2ncc(C(=O)NCc3cccs3)c(=O)n12	.	.	5.2	.	.	.
CCOC(=O)C1(CCCc2ccccc2)CCN(C(=O)CSc2nncn2C)CC1	.	.	.	.	/	/
Cc1ccc(S(=O)(=O)N(Cc2ccc(F)cc2)CC2CCC(C(=O)O)CC2)cc1 (stereo not given)	.	.	.	.	/	/
NC(=O)CSc1n[nH]c(=S)s1	.	.	.	.	/	/
CC(C(=O)N1CCC(C(=O)c2cccnc2)CC1)n1nnc2ccccc21 (stereo not given)	.	.	.	.	/	/
O=C(CCc1nnc(Cc2ccc3c(c2)OCO3)o1)NCCCC1CCCC1	.	.	6.9	.	.	.
Cc1nc2c(-c3ccccc3)c(C)nn2c(C)c1CCC(=O)NCCN1CCOCC1	.	.	7.6	.	.	.
CC(=O)OCC1=C(C(=O)O)N2C(=O)[C@@H](NC(=O)Cc3cccs3)[C@H]2SC1	.	.	19!	.	.	.
CCOc1ccc(C(=O)Nc2ccc(-c3nc4ccc(C)cc4s3)cc2)cc1Br	.	.	.	.	/	/
CCOC(=O)c1c(NC(=O)COc2ccc3c(C)cc(=O)oc3c2)sc2c1CCC(C)C2 (stereo not given)	.	.	5.4	.	.	.
O=C(O)CN1C(=O)/C(=C/c2ccc(I)o2)SC1=S	.	55	6.7	.	.	.
COCCn1c(SCC(=O)Nc2nc(C)c(C)s2)nc2cccnc21	.	.	.	.	/	/
CC1=C(C(=O)Nc2nc3ccccc3s2)C(c2ccc(Br)cc2)C2=C(CC(C)(C)CC2=O)N1 (stereo not given)	.	.	.	.	/	/
CC(=O)c1cccc(-c2nc(C(=O)NC3CCN(Cc4ccccc4)CC3)cs2)c1	.	.	9.9	.	.	.
Cc1ccc(-c2nc3ccccc3o2)cc1N	.	.	.	.	/	/
O=S(=O)(NCc1ccncc1)c1ccc(I)cc1	40	.	9.7	.	.	.
SMILES	TEAD-YAP inh	MITF inh	GPR151 activ	FBW7 act	GPR151 confirm	GPR119 ag
CCCCCCc1cc(O)c2c(C)cc(=O)oc2c1	.	.	7.0	.	.	.
COc1cccc(CN2CCN(Cc3ccccc3O)CC2CCO)c1 (stereo not given)	.	.	8.1	.	.	.
COc1cccc(C2Nc3ccccc3-c3nnc(SCc4ccccc4)nc3O2)c1 (stereo not given)	.	.	.	.	/	/
OCCOc1ccc(CN2CCN(Cc3ccc(F)c(F)c3)C(CCO)C2)cc1 (stereo not given)	.	.	6.8	.	.	.
O=C(NCCOc1ccc(NC(=O)c2ccc(Cl)c(Cl)c2)cc1)c1ccc(Cl)c(Cl)c1	.	.	.	.	/	/
CCOC(=O)c1cnc2ccc(OC)cc2c1Nc1ccccc1C(=O)O	.	.	5.6	.	.	.

Screens deposited in PubChem by The Scripps Research Institute Molecular Screening Center.
